Data as given in PubChem BioAssay.
Results filed as inconclusive are left out. Activity calls are given as the source filed them.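 Rule for the calls, unless noted: active = normalized viability below 100% at a tested concentration; inactive = the rest.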

What was measured:
[1] = viability loss in pontine glioma line – cell-based, SU-DIPG-XVII, MIPE5.0, CellTiter-Glo, qHTS, dose response (AID 1347060; cut-off not given, nearly all actives have AC50 up to about 26 µM;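 note: cells exposed to compound for 48 hours before viability readout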); conditions: CellTiter-Glo ATP luminescence
[2] = viability loss in pontine glioma line – cell-based, JHH-DIPG-1, MIPE4.0, CellTiter-Glo, qHTS, dose response (AID 1347062; cut-off not given, nearly all actives have AC50 up to about 27 µM;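 note: cells exposed to compound for two days before readout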); conditions: JHH-DIPG-1 viability, CellTiter-Glo ATP luminescence
[3] = viability loss in pontine glioma line – cell-based, SU-DIPG-IV, MIPE4.0, CellTiter-Glo, qHTS, dose response (AID 1347063; cut-off not given, nearly all actives have AC50 up to about 30 µM;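 note: compound exposure lasted 48 hours before the viability readout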); conditions: CellTiter-Glo ATP luminescence
[4] = viability loss in pontine glioma line – cell-based, SU-DIPG-XIII, MIPE5.0, CellTiter-Glo, qHTS, dose response (AID 1347064; cut-off not given, nearly all actives have AC50 up to about 23 µM;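 note: cells exposed to compound for 48 hours before the viability read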); conditions: CellTiter-Glo ATP luminescence
[5] = viability loss in pontine glioma line – cell-based, SU-DIPG-XXV, MIPE5.0, CellTiter-Glo, qHTS, dose response (AID 1347065; cut-off not given, nearly all actives have AC50 up to about 26 µM;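 note: cells exposed to compound for 48 hours before ATP readout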); conditions: CellTiter-Glo ATP luminescence
[6] = growth inhibition of DIPG cells – cell-based, MIPE4.0 library, CellTiter-Glo luminescence, qHTS (AID 1347066; cut-off not given, nearly all actives have AC50 up to about 30 µM;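 note: cells exposed to compound for 48 hours before readout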); conditions: SU-DIPG-VI viability, CellTiter-Glo ATP luminescence
[7] = JHH-DIPG-1 glioma cell viability, MIPE5.0 library, CellTiter-Glo luminescence, qHTS (AID 1347067; cut-off not given, nearly all actives have AC50 up to about 26 µM;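 note: cells exposed to compound for 48 hours before readout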); conditions: JHH-DIPG-1 glioma viability, CellTiter-Glo ATP luminescence
[8] = growth inhibition of DIPG cells – cell-based, MIPE5.0 library, qHTS (AID 1347068; cut-off not given, nearly all actives have IC50 up to about 30 µM;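 note: cells exposed to compound for 48 hours before viability readout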); conditions: SU-DIPG-XXV viability
[9] = viability loss with induced miR-34 in A549 – imaging, A549 dox-inducible miR-34, nuclei and caspase counts, primary screen (AID 1347080;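 active = compounds whose cell count with miR-34 switched on is under 0.7 times the count with it off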); conditions: A549 miR-34 inducible, Hoechst nuclei count, 48 h
[10] = compounds altering HSF1 focus formation in cells – imaging, Selleck Cancer Library (AID 1347162; in the data active = plate-normalised HSF1 focus index below about 0.46); conditions: human cells, HSF1 nuclear foci imaging, at 10 µM; SSMD: measured here: HSF1 foci SSMD mean; cell count: measured here: cell number; plate-normalised HSF1 focus index: stronger effect = lower value
[11] = MELAS cybrid and Rieske KO viability enhancers – cell-based, MELAS cybrids, Rieske KO mouse fibroblasts, CellTiter-Glo, primary screen (AID 1508586;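 active = mean z-score across replicates of 1.96 or higher in either the MELAS or the Rieske mutant cell line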;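 note: z relative to plate mean and SD of compound and empty wells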); conditions: low glucose
[12] = drug combination growth inhibition, ovarian cancer – cell-based, oncology-focused library, rucaparib conditional, profiling panel (AID 1508598); conditions: patient-derived ovarian cancer cells, CellTiter-Glo viability, 144 h, stronger effect = lower value
[13] = stronger effect = lower value, cell number ratio, induced over uninduced
[14] = measured here: relative caspase fold change +Dox/-Dox
[15] = measured here: total cells with miR-34 induction, stronger effect = lower value
[16] = measured here: total cells without miR-34 induction
[17] = MELAS cybrid survival, CellTiter-Glo 48 h, stronger effect = higher value
[18] = Rieske KO mouse fibroblast survival, CellTiter-Glo 72 h
[19] = at 0.000305 µM, OCI-C5x cells, with rucaparib 10 µM, 100% = cells with rucaparib alone
[20] = at 0.000305 µM, OCI-C5x cells, without rucaparib
[21] = at 0.000305 µM, OCI-P5x cells, with rucaparib 20 µM, 100% = cells with rucaparib alone
[22] = at 0.000305 µM, OCI-P5x cells, without rucaparib
[23] = at 0.00122 µM, OCI-C5x cells, with rucaparib 10 µM, 100% = cells with rucaparib alone
[24] = at 0.00122 µM, OCI-C5x cells, without rucaparib
[25] = at 0.00122 µM, OCI-P5x cells, with rucaparib 20 µM, 100% = cells with rucaparib alone
[26] = at 0.00122 µM, OCI-P5x cells, without rucaparib
[27] = at 0.00488 µM, OCI-C5x cells, with rucaparib 10 µM, 100% = cells with rucaparib alone
[28] = at 0.00488 µM, OCI-C5x cells, without rucaparib
[29] = at 0.00488 µM, OCI-P5x cells, with rucaparib 20 µM, 100% = cells with rucaparib alone
[30] = at 0.00488 µM, OCI-P5x cells, without rucaparib
[31] = at 0.0195 µM, OCI-C5x cells, with rucaparib 10 µM, 100% = cells with rucaparib alone
[32] = at 0.0195 µM, OCI-C5x cells, without rucaparib
[33] = at 0.0195 µM, OCI-P5x cells, with rucaparib 20 µM, 100% = cells with rucaparib alone
[34] = at 0.0195 µM, OCI-P5x cells, without rucaparib
[35] = at 0.0781 µM, OCI-C5x cells, with rucaparib 10 µM, 100% = cells with rucaparib alone
[36] = at 0.0781 µM, OCI-C5x cells, without rucaparib
[37] = at 0.0781 µM, OCI-P5x cells, with rucaparib 20 µM, 100% = cells with rucaparib alone
[38] = at 0.0781 µM, OCI-P5x cells, without rucaparib
[39] = at 0.313 µM, OCI-C5x cells, with rucaparib 10 µM, 100% = cells with rucaparib alone
[40] = at 0.313 µM, OCI-C5x cells, without rucaparib
[41] = at 0.313 µM, OCI-P5x cells, with rucaparib 20 µM, 100% = cells with rucaparib alone
[42] = at 0.313 µM, OCI-P5x cells, without rucaparib
[43] = at 1.25 µM, OCI-C5x cells, with rucaparib 10 µM, 100% = cells with rucaparib alone
[44] = at 1.25 µM, OCI-C5x cells, without rucaparib
[45] = at 1.25 µM, OCI-P5x cells, with rucaparib 20 µM, 100% = cells with rucaparib alone
[46] = at 1.25 µM, OCI-P5x cells, without rucaparib
[47] = at 5 µM, OCI-C5x cells, with rucaparib 10 µM, 100% = cells with rucaparib alone
[48] = at 5 µM, OCI-C5x cells, without rucaparib
[49] = at 5 µM, OCI-P5x cells, with rucaparib 20 µM, 100% = cells with rucaparib alone
[50] = at 5 µM, OCI-P5x cells, without rucaparib

CC1(COc2ccc3c(c2)ncn3-c2ccc3cccc(N4CCC(N)CC4)c3n2)COC1
1330: cell count [9, 15]
-2.3: SSMD [10]
active: AC50 [1] 9.34 µM | AC50 [2] 0.332 µM | AC50 [3] 1.18 µM | AC50 [4] 10.5 µM | AC50 [5] 8.33 µM | AC50 [6] 23.5 µM | AC50 [7] 13.2 µM | IC50 [8] 26.3 µM | viability [12, 47] 77.3% | viability [12, 48] 77.6% | viability [12, 49] 4.5% | viability [12, 50] 81.8%
1.21: fold change [9, 14]
1400: cell count [9, 16]
inactive: fold change [9, 13] 0.944 | plate-normalised HSF1 focus index [10] 0.92 | z-score [11, 17] 0.899 | viability [12, 19] 110% | viability [12, 20] 122% | viability [12, 21] 122% | viability [12, 22] 113% | viability [12, 23] 115% | viability [12, 24] 125% | viability [12, 25] 119% | viability [12, 26] 120% | viability [12, 27] 111% | viability [12, 28] 121% | viability [12, 29] 120% | viability [12, 30] 117% | viability [12, 31] 115% | viability [12, 32] 127% | viability [12, 33] 119% | viability [12, 34] 127% | viability [12, 35] 119% | viability [12, 36] 130% | viability [12, 37] 131% | viability [12, 38] 120% | viability [12, 39] 116% | viability [12, 40] 137% | viability [12, 41] 129% | viability [12, 42] 123% | viability [12, 43] 102% | viability [12, 44] 131% | viability [12, 45] 142% | viability [12, 46] 119%
7140: cell count [10]
-3.35: z-score [11, 18]

CNC(=O)c1cc(Oc2ccc(NC(=O)Nc3cc(C(C)(C)C)nn3-c3ccc4ncccc4c3)c(F)c2)ccn1
0.93: z-score [11, 18]
632: cell count [9, 16]
0.469: fold change [9, 14]
608: cell count [9, 15]
6970: cell count [10]
inactive: outcome [6] | fold change [9, 13] 0.963 | plate-normalised HSF1 focus index [10] 1.01 | viability [12, 19] 112% | viability [12, 20] 112% | viability [12, 21] 103% | viability [12, 22] 108% | viability [12, 23] 102% | viability [12, 24] 117% | viability [12, 25] 110% | viability [12, 26] 103% | viability [12, 27] 108% | viability [12, 28] 116% | viability [12, 29] 116% | viability [12, 30] 102% | viability [12, 31] 107% | viability [12, 32] 118% | viability [12, 33] 110% | viability [12, 35] 115% | viability [12, 36] 113% | viability [12, 37] 114% | viability [12, 40] 105% | viability [12, 41] 120%
active: AC50 [1] 5.9 µM | AC50 [2] 7.43 µM | AC50 [3] 8.33 µM | AC50 [4] 0.0661 µM | AC50 [5] 9.34 µM | AC50 [7] 5.9 µM | IC50 [8] 20.9 µM | z-score [11, 17] 3.18 | viability [12, 34] 97.7% | viability [12, 38] 97.7% | viability [12, 39] 96.9% | viability [12, 42] 96.4% | viability [12, 43] 77.5% | viability [12, 44] 96.1% | viability [12, 45] 29.9% | viability [12, 46] 97.7% | viability [12, 47] 9.96% | viability [12, 48] 8.93% | viability [12, 49] 17.1% | viability [12, 50] 4.51%
0.0864: SSMD [10]
